This is an account of results in PubChem BioAssay (NCI).

SMILES strings stand for the structures. About 83,000 compounds went through this panel and 20% of them were active in at least one assay; those are over-represented in the sample as a whole.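 Treatment: one concentration, 48 hours, 96-well format. Scoring: percent growth, with anything below 10 considered active.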 Values without a mark were called inactive. The source made the active and inactive calls.

The test system of this experiment is NCI-H460 lung. In words: NCI-60 one-dose screen, 48 h (100 = growth as untreated, 0 = no growth, -100 = all killed). The note with it: 10 µM unless noted.
Regarding `CCOC(=O)c1ccc(N(CCC(=O)O)C(C)=O)cc1`, the growth is 111%.
Regarding `Nc1c(C(=O)Nc2cccc(Cl)c2)sc2ncc(Br)cc12`, the growth is 28.8%.
As to `CSC(=S)N/N=C(\C)c1ccccn1`, the growth is -18.1% (active).
Turning to `CC(=O)O[C@H]1[C@H](CC#CC#CC[C@@H]2C[C@]3(C)[C@H]4CC=C5[C@H]6[C@@H](C)[C@H](C)CC[C@]6(C(=O)NCCCCCCCCN)CC[C@@]5(C)[C@]4(C)CC[C@H]3C(C)(C)[C@H]2OC(C)=O)C[C@]2(C)[C@H]3CC=C4[C@H]5[C@@H](C)[C@H](C)CC[C@]5(C(=O)NCCCCCCCCN)CC[C@@]4(C)[C@]3(C)CC[C@H]2C1(C)C`, the growth is 103%.
Regarding `CC(C)COC(=O)NC(C)(C)C`, the growth was 107%.
Regarding `CCC(=O)NC(O)C(Cl)(Cl)C(C)Cl` (stereo not drawn), the growth was 109%.
With `C#CCNC(=S)N/N=C(\C)c1ccccn1` the figure was 4% (active).
With `COc1ccc(-c2nnc(SCC(=O)Nc3ccc(C(=O)/C=C/c4ccc(Cl)cc4)cc3)n2-c2ccccc2)cc1` the figure was 106%; with `CC1CCN(Cc2ccc(NC(=O)c3cc4ccc5cccnc5c4[nH]3)cc2)CC1`, 8.35% (active); with `CC(C)N1CCN(c2ccncc2S(=O)(=O)N2CCN(C)CC2)CC1`, 102%.
On to `O=C(/C=C/c1ccccc1)n1c(-c2ccccc2)nc2ccccc21`, for which the growth was 103%.
Consider `COC1CC(N)C2OC(c3ccccc3)OCC2O1` (stereo not drawn), for which the growth is 103%.
With `COc1cccc(NC(=O)[C@H](C(C)C)n2c(=O)[nH]c3ccccc3c2=O)c1` the figure was 103%.
